Screening results from PubChem.
An excerpt weighted towards active compounds, which were near 3.1% of everything screened.
VDR inh: inhibitors of human vitamin D receptor; Potency, µM, without a hit: max response, negative = inhibition, most hits filed as inhibitors; P11473; VDR-SRC2-3 peptide fluorescence polarization, 2 h; hit rate 0.93% among 400,000; further: potency means the concentration at half of the fitted maximal effect
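The screen uses fluorescence polarization to detect compounds that interfere with recruitment of the SRC2-3 coactivator peptide to VDR; plates are read after 2 h at room temperature.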
GLS inh: inhibitors of human glutaminase (GLS). GLS enzymatic activity, qHTS titration. O94925. Potency, µM (highest dose often 45.5 µM), without a hit: at the highest dose activity change, negative = inhibition, usual class: inhibitors. hit rate 0.21% among 410,000; further: potency means the concentration at half of the fitted maximal effect
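Human kidney-isoform GLS in 45 mM KH2PO4 pH 8.2, 0.02% Tween-20, with compound, started with 1mM L-Glutamine (added stock). Glutamate oxidase/HRP/Amplex red coupled fluorescence read at start and after 30 min at RT.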
PLK1 PBD block: blocks phosphopeptide binding to human PLK1 polo-box domain | Plk1 PBD binding of FITC phosphopeptide, fluorescence polarization | Potency, µM, inactives show max response, negative = inhibition, actives largely listed as inhibitors | hit rate 2.8% among 360,000 | P53350; further: potency means the concentration at half of the fitted maximal effect; series mostly up to about 57 µM; nearly all actives have a fitted effect of over 65% in size
PI4K2A block: blocks human PI4K2A kinase activity; hit rate 0.13% among 420,000; purified PI4K2A, ADP-Glo luminescence, 1 h; stronger effect = lower value; activity change, negative = inhibition, % at 76.9 µM; in the data active means activity change below about -50%; inconclusive means mostly about -30% to -49%;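 further: -100% = wells without enzyme as full effect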
Target sequence (Q9BTU6 whole entry, looked up): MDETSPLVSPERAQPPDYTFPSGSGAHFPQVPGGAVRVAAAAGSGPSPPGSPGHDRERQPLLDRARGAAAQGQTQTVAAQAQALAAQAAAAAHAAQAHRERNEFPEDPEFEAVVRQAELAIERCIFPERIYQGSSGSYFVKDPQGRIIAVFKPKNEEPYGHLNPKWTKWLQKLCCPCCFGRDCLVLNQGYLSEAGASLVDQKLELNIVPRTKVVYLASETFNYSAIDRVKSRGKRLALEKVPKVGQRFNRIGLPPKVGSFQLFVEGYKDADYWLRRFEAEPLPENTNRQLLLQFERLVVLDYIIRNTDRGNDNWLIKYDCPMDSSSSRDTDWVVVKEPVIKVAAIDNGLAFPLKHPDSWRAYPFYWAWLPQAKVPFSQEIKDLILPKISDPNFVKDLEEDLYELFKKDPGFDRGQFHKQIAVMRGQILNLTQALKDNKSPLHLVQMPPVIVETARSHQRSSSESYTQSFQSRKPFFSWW
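In this quantitative HTS, ADP production by PI4K2A was quantified luminescently after 1 h at ambient temperature; 100 microM adenosine served as plate-quality control.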
GCN5L2 inh: GCN5L2 (KAT2A) acetyltransferase inhibition; hit rate 0.21% among 390,000; GCN5L2 HAT assay, ThioGlo1 CoA-SH fluorescence; Potency, µM (titrated, usually from 58.9 µM), for the others: at the top dose activity change, negative = inhibition, most hits filed as inhibitors; Q92830; further: potency means the concentration at half of the fitted maximal effect
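Fluorescence readout, Ex340nm/Em540nm: ThioGlo1 (50uM final) reacts with free CoA thiol released as 20nM GCN5L2 acetylates H3(1-25) peptide (75uM) using acetyl-CoA (70uM). Compound and enzyme sat 15 min beforehand; 20 min room-temperature reaction.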
An asterisk follows results filed as active; ? = inconclusive; nt = no result given; [ ] = remark or other dose. Unless noted, the call rests on the fitted dose curve; in most records, active means well fitted curve in the direction sought with a large enough effect; inconclusive means small, poorly fitted or top-dose-only effect, or another doubt; inactive means no such curve, though single readings can be large; an effect the other way counts as inactive or inconclusive. Unless noted, on the % scale 0 is the no-effect control and ±100 the full control effect.

SMILES	VDR inh	GLS inh	PLK1 PBD block	PI4K2A block	GCN5L2 inh
CC[C@@]1(O)C(=O)OCc2c1cc1n(c2=O)Cc2cc3c([N+](=O)[O-])cccc3nc2-1	4%	-3%	nt	nt	-11%
Cc1ccc(-c2csc(NS(=O)(=O)c3cccc(F)c3)n2)o1	?	?	24µM*	-2	?
COc1ccccc1NC(=O)NCc1ccccc1F	-12%	3%	34µM*	-7	-4%
COc1ccc2[nH]c3c(=O)n(Cc4ccc(C(=O)N5CCC(C(N)=O)CC5)cc4)c(=S)[nH]c3c2c1	?	22µM*	21µM*	-1	-22%
O=C1C2CCC(C2)[C@@H]2CCCCN12 (some centres undefined)	-1%	nt	nt	nt	-1%[135 µM]
CCn1nccc1C(=O)Nc1ccccc1OC	-1%	6%	10%	-2	-6%
CC[N+]1(CC)CCC(=C(c2ccccc2)c2ccccc2)C1C (centres undefined)	nt	-25%	nt	2	nt
COc1ccc2[nH]c3c(c2c1)CCN[C@]31C(=O)N(C)c2ccc(Br)cc21	nt	nt	nt	3	nt
Cc1cc(OCCn2cnc3ccccc3c2=O)cc(C(C)C)c1	-30%	-12%	21µM*	-5	1%
CC(OC(=O)CNC(=O)c1ccco1)C(=O)N(C)c1ccccc1 (centres undefined)	-15%	3%	27µM*	3	-8%
COc1ccc(OC)c(-n2c(-c3cccc(O)c3)n[nH]c2=S)c1	-24%	-6%	27µM*	-2	-16%
CCCCNC(=O)C[C@H]1C[C@@]2(C(=O)OC)C(=C[C@H](C(C)C)O[C@@H]2C2CC2)N(Cc2cccc3ccccc23)C1=O	nt	nt	nt	2	nt
Cc1ccc([N+](=O)[O-])cc1S(=O)(=O)N1CCN(C)CC1	2%	6%	-6%	1	-1%
CCO[C@@H](Cc1ccc(OCCc2ccc(OS(C)(=O)=O)cc2)cc1)C(=O)O	nt	6%	nt	nt	nt
C=CCN1C(=O)[C@@H](CC(=O)NCc2ccc(C)o2)[C@]2(C(=O)OC)CCCCC=C12	nt	nt	nt	7	nt
Cc1ccc(C(=O)NC(C)c2ccc3c(c2)OCO3)s1 (centres undefined)	?	?	12µM*	-2	-2%
CCCC(=O)Nc1c(I)cc(I)c(C[C@H](CC)C(=O)O)c1I	-25%	9%	nt	nt	1%
COCCn1nnnc1C(c1cccs1)N1CCN2CCCC2C1 (centres undefined)	-5%	4%	19µM*	-6	0%
COCCNC(=O)CSc1cn(CC(=O)N2CCCCCC2)c2ccccc12	4%	-13%	nt	-7	-5%
N=c1c2c(ccn1Cc1ccccc1)Oc1ccc3ccccc3c1C2c1ccccc1 (centres undefined)	nt	nt	nt	-3	nt
c1ccc(CNC2CCC23CCC(c2ccccc2)CC3)cc1 (centres undefined)	nt	nt	nt	1	nt
COc1ccc(OC)c(S(=O)(=O)N(C(C)=O)c2ccc3oc(=O)sc3c2)c1	-15%	-9%	2%	-1	-18%
O=C(/C=C/C(=O)N1CCc2ccccc2C1)N1CCc2ccccc2C1	8%	-3%	-6%	0	-5%
COc1ccc(C(c2c(C)[nH]n(-c3ccccc3)c2=O)c2c(C)[nH]n(-c3ccccc3)c2=O)cc1OC	-8%	3%	2.7µM*	-18	38%
CCC[C@H]1[C@@H](OC(=O)NCc2ccc(C(F)(F)F)cc2)CC[C@@]23CCCN2C(=O)CCC[C@@H]13	nt	nt	nt	-6	nt
SMILES	VDR inh	GLS inh	PLK1 PBD block	PI4K2A block	GCN5L2 inh
CC1(C)CC(=O)C(=Cc2cn(CCC#N)nc2-c2ccc(F)cc2)C(=O)C1	?	13%	3.4µM*	-22	-5%
CO/N=C/c1c(C(=O)OC)nn(-c2ccccc2)c1Cl	?	?	3.8µM*	-1	2%
O=c1c2c3c(sc2nc2n1CCCCC2)CCC3	-16%	20%	-2%	-1	?
O=C(COc1ccc2c(c1)oc(=O)c1ccccc12)N[C@@H](Cc1c[nH]c2ccccc12)C(=O)O	-6%	23%	0%	?	25µM*
COc1ccc(C=C2C=C(C(C)(C)C)C(=O)C(C(C)(C)C)=C2)cc1OC	?	22%	30µM*	-2	-14%
COc1cccc(C=Nc2cccnc2)c1O	nt	nt	nt	nt	-5%
